Source: PubChem (National Center for Advancing Translational Sciences (NCATS))
Tau ThT inhib: inhibitors of human tau fibril formation, thioflavin T binding; P10636; recombinant tau K18 P301L, heparin-induced fibrillization, ThT fluorescence; Potency, µM (titrated, usually from 57.4 µM), inactives show at the highest dose activity, negative = inhibition, actives largely listed as inhibitors; 2.1% of 270,000 active; also: potency is read from the fitted curve at half-maximal effect; nearly all actives have a fitted effect of over 55% in size
Target sequence (P10636 561-689 P618L limits assumed): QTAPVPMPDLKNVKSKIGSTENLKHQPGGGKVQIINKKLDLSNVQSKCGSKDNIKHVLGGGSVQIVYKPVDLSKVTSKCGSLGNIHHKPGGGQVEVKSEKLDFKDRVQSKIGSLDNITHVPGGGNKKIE
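In this qHTS, human K18 P301L tau is incubated with compound and heparin for 6 hr at 37 C, and Thioflavin T fluorescence then reports fibril load.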
G9a inh: inhibitors of human histone lysine methyltransferase G9a; Q96KQ7; G9a H3K9 monomethylation, AlphaScreen, 2 h; Potency, µM (top dose mostly 102 µM), for inactives: at the highest dose activity, negative = inhibition, actives largely listed as inhibitors; 8.8% of 350,000 active; AID 504332; also: potency is read from the fitted curve at half-maximal effect; nearly all actives have a fitted effect of over 75% in size
Target sequence (Q96KQ7 913-1193 limits assumed): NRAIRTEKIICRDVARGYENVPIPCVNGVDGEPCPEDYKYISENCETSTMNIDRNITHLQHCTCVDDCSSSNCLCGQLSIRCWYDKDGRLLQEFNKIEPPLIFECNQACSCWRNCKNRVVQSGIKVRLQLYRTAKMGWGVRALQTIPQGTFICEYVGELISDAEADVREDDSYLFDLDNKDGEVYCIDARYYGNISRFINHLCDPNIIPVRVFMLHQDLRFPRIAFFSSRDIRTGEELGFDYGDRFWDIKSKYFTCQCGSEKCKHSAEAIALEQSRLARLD
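G9a (20 nM) preincubated 15 min RT with compounds, then 500 nM biotinylated H3K9 peptide and 20 uM SAM added; 2 h RT reaction. Monomethyl-H3K9 product detected by AlphaScreen with anti-H3K9me1 antibody, streptavidin donor and anti-rabbit IgG acceptor beads.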
Sfp PPTase inh: Sfp phosphopantetheinyl transferase inhibition | AID 1490 | Potency, µM, for the others: largest response in the series, negative = inhibition, hits mostly inhibitors | 3.5% of 310,000 active | Q9F4F7 | Biochemical Sfp PPTase activity, qHTS;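 also: the enzyme is Sfp with the accession as filed and its product quenches rhodamine fluorescence; potency is read from the fitted curve at half-maximal effect; 0% = enzyme reaction without inhibitor and -100% = no enzyme wells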
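Sfp 15 nM + cpd, 15 min RT; start w/ rhodamine-CoA 5 uM, BHQ-2-YbbR 12.5 uM (final); 50 mM Hepes pH 7.6, 10 mM MgCl2, 0.01% NP-40, 0.01% BSA; read 525/598 nm at 0 and 30 min.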
Tau fibril FP: blocks human tau fibril formation measured by polarization; P10636; Potency, µM (titrated, usually from 57.7 µM), for inactives: at the highest dose activity, negative = inhibition, usual class: inhibitors; K18 P301L tau heparin fibrillization, Alexa594 FP, 6 h; 0.39% of 280,000 active; also: potency is read from the fitted curve at half-maximal effect; nearly all actives have a fitted effect of over 55% in size
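Human tau K18 […] P301L fragment, 15 uM unlabeled plus 0.24 uM Alexa 594-labeled tau (final), with compound and 20 uM heparin in 100 mM sodium acetate pH 7; 6 hr at 37 C, then Alexa 594 FP read.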
Tau fluor cs: counter-screen for tau fibril formation inhibitors; tau K18 P301L Alexa594 fluorescence, heparin fibrillization; Potency, µM (series often up to 57.7 µM), without a hit: at the highest dose activity change, negative = decrease; 0.93% of 280,000 active; AID 1463; also: potency is read from the fitted curve at half-maximal effect; nearly all actives have a fitted effect of over 55% in size
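Human tau K18 P301L (15 uM unlabeled, 0.24 uM Alexa 594-labeled) in 100 mM sodium acetate pH 7 with 20 uM heparin, 6 hr at 37 C. ThT 30 uM added, 1 hr ambient; Alexa 594 FP and total fluorescence read at 555/632 nm.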
FBPA coupling cs: counter-screen for Giardia aldolase inhibitors: coupling enzyme system. coupling enzyme system counterscreen, AmpLite Red fluorescence. activity change, negative = inhibition, % at 58.2 µM, hits read low. 0.67% of 290,000 active. AID 2472; in the data active = activity change below about -30%
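Compounds tested against the coupling enzymes alone at 57.5 uM final; readout was AmpLite Red fluorescence (525/598 nm) after 20 min at RT.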
Numbers without * were called inactive; ? = inconclusive; nt = no result shown; [ ] = another dose, or the depositor's remark. Rows were chosen to be rich in hits. Some 11% of all compounds tested hit in one or more screens of this group. Unless noted, calls follow the shape of the dose curve; as a rule, active = well fitted curve in the direction sought with a large enough effect; inconclusive = small, poorly fitted or top-dose-only effect, or another doubt; inactive = no such curve, though single readings can be large; an effect the other way counts as inactive or inconclusive. Unless noted, % is scaled to controls: 0 for no effect and ±100 for the full control effect.

SMILES	Tau ThT inhib	G9a inh	Sfp PPTase inh	Tau fibril FP	Tau fluor cs	FBPA coupling cs
CCn1cc(/C=N/NC(=O)c2ccc(C#N)cc2F)c2ccccc21	?	33%[59 µM]	12%	7%	?	-32*
CCOC(=O)c1cc(-c2ccccc2)sc1NC(=O)CCN1C(=O)c2ccccc2C1=O	-5%	13%[59 µM]	15%	-4%	-26%	3
O=C(O)C1Sc2[nH]c(=O)sc2C2c3ccc(O)cc3OC(=O)C12 (centres undefined)	-18%	40µM*	?	7%	-8%	-1
COC(=O)[C@H](CCSC)NC(=O)C/C=C\[C@@H](C)CO	-9%[11.5 µM]	nt	25%	-1%[11.6 µM]	-5%[11.6 µM]	0
COC(Cn1c(-c2cccc(S(=O)(=O)N(C)C)c2)n[nH]c1=S)OC	7%	10µM*	-11%	-4%	6%	2
Cc1ccc(S(=O)(=O)NNC(=O)CCCCC(=O)NNS(=O)(=O)c2ccc(C)cc2)cc1	5%	45µM*	17%	-9%	3%	1
CC(C)c1ccc(C(=O)OCC(=O)NC2CCCC2)cc1	nt	20%	8%	nt	nt	-1
COC(=O)C1=C(C)N(c2cccc(OC)c2)C(=O)/C1=C\c1ccco1	?	?	-17%	-11%	-20%	-2
Oc1ccc2ccccc2c1CNn1cnnc1	-16%	11µM*	-3%	-7%	-14%	1
O=C1/C(=C/c2cccs2)CCC/C1=C\c1cccs1	nt	14%	-8%	nt	nt	nt
CCC(=O)N1CCc2cc(S(=O)(=O)N3CCN(c4ccccc4Cl)CC3)ccc21	nt	15%	14%	nt	nt	nt
CCOC(=O)C1=C(C)N=c2s/c(=C/c3ccco3)c(=O)n2C1c1cccc(OC)c1 (centres undefined)	14µM*	16µM*	40µM*	?	-23%	-2
COCCN(CC(=O)Nc1cccc(S(=O)(=O)N2CCCC2)c1)Cc1nc2ccccc2c(=O)[nH]1	nt	50µM*	nt	nt	nt	nt
C=CC[n+]1c(/C=C2\C=Cc3cc(C)ccc3N2CC)ccc2ccccc21	3.5µM*	28µM*	-13%	-2%	14µM*[fluorescent]	2
CCN1CCc2c(sc(NC(=O)c3ccc(S(=O)(=O)N(CCOC)CCOC)cc3)c2C(N)=O)C1	0%	-24%[59 µM]	nt	-4%	-8%	nt
COC(=O)c1c(NC(=S)NNC(=O)c2ccc(Cl)s2)sc(C(=O)N(C)C)c1C	nt	28µM*	4%	nt	nt	nt
CCOc1ccc(CNC(=O)c2nn(-c3ccc(OC)cc3)c(=O)c3c2c2ccccc2n3C)cc1	4%	5%[59 µM]	nt	-10%	-6%	nt
CCOC(=O)c1c(N)sc2c1CCS(=O)(=O)C2	?	8.9µM*	56µM*	-15%	-15%	1
COc1ccc(CC(=O)Nc2ccc(OC)nc2)cc1	1%	-2%	12%	5%	5%	-4
COc1cccc(CNCC(=O)N2C(C)CCCC2C)c1 (centres undefined)	1%	13µM*	-11%	0%	7%	-2
CCC(Sc1nnc(C)s1)C(=O)Nc1nccs1 (centres undefined)	-2%	1%	3%	0%	9%	-3
Cc1ccc[n+](CC(=O)c2ccc(Br)cc2)c1	nt	-4%[59 µM]	14%	nt	nt	2
Cc1noc(C)c1COc1ccccc1C(=O)N(C)CC(=O)Nc1ccc(F)cc1	nt	14%[0.501 µM]	nt	nt	nt	nt
CNS(=O)(=O)c1ccc(Cl)nc1	4%	-16%	-9%	1%	12%	9
N#CCC(=O)NN	nt	17%[12.7 µM]	8%	nt	nt	nt
SMILES	Tau ThT inhib	G9a inh	Sfp PPTase inh	Tau fibril FP	Tau fluor cs	FBPA coupling cs
O=c1[nH]c(N/N=C/c2cc3c(cc2[N+](=O)[O-])OCO3)nc2ccccc12	?	18µM*	?	1%	-19%	-1
C#CCSc1nnnn1-c1ccc(OCC)cc1	?	50µM*	-4%	1%	0%	-2
CCN(CC)C(=O)Cn1cc(S(=O)(=O)CC(=O)Nc2ccc3c(c2)OCCO3)c2ccccc21	1%	56µM*	13%	-6%	0%	1
O=C(Nc1cccc(Cl)c1)N1CCOCC1	nt	7%	4%	nt	nt	0
CC12CCC(=O)N1C(C(=O)Nc1nc3ccccc3s1)CS2 (centres undefined)	nt	-3%[59 µM]	nt	nt	nt	nt
CCN(CC)S(=O)(=O)c1ccc2c(c1)nc(CCC(=O)Nc1ccc3c(c1)OCO3)n2C	?	?	-13%	5%	-21%	-5
C[C@@H]1NC(=O)c2cc([N+](=O)[O-])cc(I)c2OCC[C@@H](C(=O)NC(CC(=O)O)C(N)=O)NC(=O)[C@H](CC(N)=O)NC1=O (some centres undefined)	-14%	25µM*	?	-3%	-7%	7
O=C(NC1CCCC1)C(c1cccs1)N(CC1CCCO1)C(=O)Cc1cccs1 (centres undefined)	-17%	45µM*	-8%	-7%	-3%	-1
Cc1ccc([N+](=O)[O-])cc1NC(=S)NC(=O)c1c(Cl)cnn1C	nt	nt	45µM*	nt	nt	0
NC(=O)CC(NC(=O)c1ccccc1)c1ccc(NCCc2cccc(F)c2)c([N+](=O)[O-])c1 (centres undefined)	16µM*	-29%[12.7 µM]	-2%	-4%	-26%	-2
CCCNS(=O)(=O)c1ccc(CCC(=O)N2CCN(c3ccc(OC)cc3)CC2)cc1	?	?	-12%	15%	-23%	-12
Cc1ccc(CCNS(=O)(=O)c2ccc3c(c2)CCN3C(=O)CCC(=O)O)cc1	-2%	21%[59 µM]	nt	1%	-6%	nt
COc1ccc(NC(=O)CN(C)C(=O)c2cc3c(s2)CCC(C)C3)cc1 (centres undefined)	nt	34%	8%	nt	nt	nt
CCOc1cc(/C=N/NC(=O)c2cccc([N+](=O)[O-])c2)ccc1OS(=O)(=O)c1ccccc1	-17%	12%	22%	-8%	14µM*[quencher]	nt
CCOC(=O)CSc1nc2sc3c(c2c(=O)n1-c1ccc(OC)cc1)CC(C(C)C)OC3 (centres undefined)	-8%	-2%[59 µM]	nt	4%	0%	nt
CCc1cc(-c2n[nH]c(=S)n2C(C)c2ccccc2)cs1 (centres undefined)	1%	10µM*	-19%	-1%	-6%	-4
Cc1ccsc1/C=N/n1c(-c2cc(-c3ccccc3)n[nH]2)n[nH]c1=S	?	2.5µM*	71µM*	-12%	?	1
CC(C)OCCCNC(=O)c1c2c(nc3ccccc13)C(=O)N(C1CCCCC1)C2	-6%	8%[59 µM]	nt	0%	0%	nt
CC(C)NC(=O)NC(=O)CSc1nncs1	1%	10%	13%	4%	-1%	0
NC(=O)COc1ccc(C(=O)/C=C2/C(=O)Nc3ccccc32)cc1	nt	79µM*	-6%	nt	nt	-2
O=C(c1ccc2c(c1)CCN2S(=O)(=O)c1ccc(Cl)cc1)N1CCN(c2ccccc2F)CC1	?	-6%[59 µM]	nt	1%	?	nt
Cc1c(NC(=O)C(C)OC(=O)c2c3c(nc4ccccc24)CCC3)c(=O)n(-c2ccccc2)n1C (centres undefined)	?	50µM*	15%	2%	-13%	6
CCOC(=O)c1cc(-c2ccc(C)cc2)n(CC(=O)Nc2ccc(OC)c(Cl)c2)c1C	8%	-4%[59 µM]	nt	-4%	-10%	nt
CCCN(CCC)CCCNC(=S)Nc1ccc2nc(N3CCN(C)CC3)cc(C)c2c1	-16%	40µM*	10%	2%	-19%	-3
